Reference: ChEMBL document CHEMBL4513216, “Probing the Open Global Health Chemical Diversity Library for Multistage-Active Starting Points for Next-Generation Antimalarials” (ACS Infect Dis, 2020)
Screen size: about 69,000 compounds; about 8,600 (12%) showed an effect of 50% or more. For the sample, strong results were picked, then their nearest neighbours and some compounds at random.

System: Plasmodium berghei
Experiment: Screen against P. berghei liver stage (PbLuc), transformed with Luciferase, at 10uM
Format: functional, HepG2
Conditions: tested at 10 uM

| Structure (SMILES) | INHIBITION [%] |
| --- | --- |
| CN(C)CCn1c2c(ccc1=O)CCN(C(=O)c1cccs1)CC2 | 13.5 |
| CCc1nnc(CN(C)c2nccc(N3CCCC(O)C3)n2)o1 (stereo not drawn) | 42.1 |
| COc1ccccc1Oc1ncccc1CNC(=O)C1COC(=O)N1 (stereo not drawn) | 41.3 |
| CC(Cn1cccn1)NC(=O)NCCc1ccsc1 (stereo not drawn) | 21.5 |
| CNC(=O)C1=NOC2(CCN(Cc3nccs3)C2)C1 (stereo not drawn) | 54.4 |
| COCC1CN(c2ccc(C#N)c(Cl)c2)CCO1 (stereo not drawn) | 96.1 |
| O=c1[nH]cnc2c1CCN(S(=O)(=O)c1ccc(OC(F)(F)F)cc1)C2 | -10.1 |
| CCc1noc(CN2CCC(c3ccnn3CCO)CC2)n1 | -19.4 |
| COc1ccnc(NC(=O)c2cscc2C)c1 | -28.3 |
| CC(CNC(=O)OC(C)(C)C)N(C)C(=O)COc1ccccc1C#N (stereo not drawn) | 15.9 |
| CCc1[nH]c2c(CNc3cncc(C(=O)OC)n3)cc(C)cc2c1C | 45 |
| COc1ccc(C(=O)N2CCCC(C)C2)cc1F (stereo not drawn) | 28.5 |
| CN(C)CC1(O)CCN(C(=O)Cc2ccc3c(c2)CCCC3)C1 (stereo not drawn) | 20.6 |
| N#Cc1cc(Cl)ccc1N1CCOC(C(N)=O)C1 (stereo not drawn) | 32.5 |
| O=C(NC1CCC1)C1=NOC2(CCN(Cc3ccccc3)C2)C1 (stereo not drawn) | 57.9 |
| Cc1nn(CC(=O)N2CCC3(CN(C)C(=O)O3)C2)c(=O)c2ccccc12 (stereo not drawn) | 15.4 |
| COCC(=O)N1CCC(=O)N(C2CCCC2)Cc2cc(F)ccc21 | -13.3 |
| Cc1cccc(CN2CC3(CCN(C(N)=O)CC3)OCC2=O)n1 | 7.53 |
| CSCC(=O)N1C[C@@H]2CC[C@H]1CN(C1Cc3ccccc3C1)C2 | -69.3 |
| OCCN1CCC(c2cncc(-c3cccc(Cl)c3)n2)CC1 | 23.2 |
| Cc1cccc2nc(CN3CCCC3Cn3cncn3)cn12 (stereo not drawn) | 5.03 |
| CNC(=O)N1CC[C@@H]2CN(Cc3cccnc3)S(=O)(=O)[C@@H]2CC1 | 22.2 |
| COc1cc(N2CCCC(CO)(Cc3ccccc3F)C2)ncn1 (stereo not drawn) | 84.9 |
| COc1ncccc1CNC(=O)N1CCCC1c1ccsc1 (stereo not drawn) | -24.2 |
| CCC(CNC(=O)Nc1cnn(CC)c1)N1CCCC1 (stereo not drawn) | 39.5 |
| CN1[C@H](CN2CCCC2)C[C@@H]2CN(C(=O)c3cnccn3)CC[C@@H]21 | 18.6 |
| CC(C)CN(CC(O)c1ccc(F)cc1)C(=O)c1cnsn1 (stereo not drawn) | -24.9 |

| Structure (SMILES) | INHIBITION [%] |
| --- | --- |
| Cc1cccc(N2CCN(C(=O)CC3(O)CCCC3)C(C)C2)n1 (stereo not drawn) | -24.2 |
| CC(C)(C)c1nc(CC(=O)NCCC(=O)Nc2ccncc2)cs1 | 45.4 |
| COc1ccc(CC(=O)N2Cc3nccn3CC(CN(C)C)C2)cc1 (stereo not drawn) | 6.72 |
| Cc1cnn(CC2CCCCN2c2nn3cc(C)nc3s2)c1 (stereo not drawn) | -23.9 |
| COCCN1CCN(Cc2c(C)noc2C)Cc2cccnc21 | 36.9 |
| O=C(Cn1nc(-c2ccc(F)cc2)oc1=O)NCc1ccccc1F | -69.9 |
| O=C(CCn1cncn1)NC1CCS(=O)(=O)C1 (stereo not drawn) | 49.9 |
| CCC(Cn1ccnc1)n1cnc2scc(C)c2c1=O (stereo not drawn) | 14.9 |
| Cc1nc(COc2ccc(CNCCn3cccn3)cc2)cs1 | 88.5 |
| FC(F)Oc1ccc(CNCc2cc(Cl)c3c(c2)OCO3)cc1 | 24.6 |
| O=C(CCn1cccc1)NCc1ccc(CN2CCCCCC2)o1 | 37.4 |
| OCC1(Cc2ccccc2F)CCCN(c2ccc3ccccc3n2)C1 (stereo not drawn) | 89.9 |
| CC(C)(O)CCc1ccc(C(=O)N2Cc3cnn(CCO)c3C2)cc1 | 73 |
| COc1ccc(C(=O)C2CCCN(Cc3ccc(C)o3)C2)c(OC)c1 (stereo not drawn) | 42.9 |
| CC(C)(C)S(=O)(=O)c1ccc(N2CCC(n3ccnc3)CC2)cn1 | 34.5 |
| Fc1ccc(CNCc2cc(Br)c3c(c2)OCO3)cc1 | 78 |
| CCC(C)[C@H](NC(=O)c1ccc(F)cc1-n1cnnn1)C(=O)OC (stereo partly drawn) | 51.3 |
| CCCc1nnc(NC(=O)N2CCCC2c2ccncc2)s1 (stereo not drawn) | 59.2 |
| O=C(CO)N1C[C@@H]2CC[C@H]1CN(C1Cc3ccccc3C1)C2 | 25.4 |
| O=C(NCc1ccco1)N1CCOC(c2ccccc2Cl)C1 (stereo not drawn) | 8.12 |
| CNc1nc(C(=O)N2CCCN(c3ccnc(C)c3)CC2)cs1 | -10.6 |
| Cc1occc1CNC(=O)Nc1ccc2nc(N3CCOCC3)oc2c1 | 25.8 |
| CCOC(=O)[C@]12CCCN(Cc3nccs3)C[C@H]1CN(C(C)C)C2 | 76.4 |
| CCn1cc(CNCC(c2ccc(C)s2)N2CCOCC2)cn1 (stereo not drawn) | 14.9 |
| Cc1cnn(CCNCc2ccc(OCc3cscn3)cc2)c1 | 85.1 |
| Cc1nn(C)cc1-c1ccnc(N(C)Cc2cnn(C)c2)n1 | 74.5 |
